Sm TGR block: S. mansoni TGR enzyme inhibition | Q962Y6 | purified TGR, DTNB reduction, TNB absorbance 405 nm | Potency, µM (series often up to 114 µM), for the others: at the highest dose activity change, negative = inhibition, hits mostly inhibitors | 360,000 tested, 3% active | AID 485364; note: % is set by controls: 0 for no effect and ±100 for the full control effect; nearly all actives have a fitted effect of over 60% in size
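First, TGR (20 nM dispensed) and NADPH were mixed with compound. Second, a 15 min room-temperature incubation followed. Third, further NADPH and then DTNB were added to start the reaction. Finally, TNB absorbance was monitored kinetically.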
NS1 function inh: influenza NS1 inhibition; Potency, µM (top dose mostly 46.1 µM), for the others: at the highest dose activity, positive = more growth; 270,000 tested, 0.4% active; calls by dose curve; note: actives are rising curves; nearly all actives have a fitted effect of over 50% in size
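Recovery from NS1-induced slow growth read by OD600 in budding yeast switched to galactose assay medium (pH 6.0, -URA) at 1:100 dilution. Compound 23 nl per well; the matching strain lacking NS1 serves as control.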
AMA1-RON2 inh: AMA1-RON2 (P. falciparum) interaction inhibition; 360,000 tested, 0.2% active; AlphaScreen AMA1-biotinylated RON2 peptide binding; Potency, µM (titrated, usually from 58.2 µM), for the others: top-dose activity change, negative = inhibition, hits mostly inhibitors; AID 720542;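 note: 0% = vehicle wells and -100% = peptide control; nearly all actives have a fitted effect of over 45% in size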
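AMA1 (3D7) with his tag at 25 nM final met compounds first, then biotinylated RON2 peptide at 25 nM; detection used donor plus acceptor beads, 10 µg/mL apiece, read by AlphaScreen after 30 min at room temperature.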
Pf growth 48h: inhibits P. falciparum growth in the first generation, 48 h; P. falciparum luciferase growth in erythrocytes, 48 h; Potency, µM (series often up to 28.7 µM), for the others: at the highest dose activity change, negative = inhibition, hits mostly inhibitors; AID 504832; 310,000 tested, 5.9% active; note: % is set by controls: 0 for no effect and ±100 for the full control effect
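Parasite viability was followed by luminescence of a genomically integrated firefly luciferase. Cultures held 0.1% parasitemia at 2% hematocrit (final), incubated under 5% CO2 at 37 C.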
Pf growth 96h: P. falciparum growth inhibition at 96 hours; P. falciparum luciferase reporter growth, 96 h; Potency, µM (titrated, usually from 28.7 µM), inactives show top-dose activity change, negative = inhibition, most hits filed as inhibitors; 320,000 tested, 6.9% active; note: % is set by controls: 0 for no effect and ±100 for the full control effect
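Infected RBCs, 2% Hct / 0.05% parasitemia final; luciferase-reporter P. falciparum; cpd 96 h, 37 C, 5% CO2; luciferase detection reagent; luminescence.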
* hit, by the source's call; [ ] = dose if it differs, or a comment. A selection: hits, their analogues and other compounds. The true share with any hit is near 11%. Unless noted, calls come from the whole dose curve; as a rule, active = well fitted curve in the direction sought with a large enough effect; inconclusive = small, poorly fitted or top-dose-only effect, or another doubt; inactive = no such curve, though single readings can be large; an effect the other way counts as inactive or inconclusive. Potency is the fitted concentration of half-maximal effect.

What do the screens show for `CCc1ccc(NC(=O)C(C)OC(=O)c2ccc(NS(=O)(=O)c3ccc(C)c([N+](=O)[O-])c3)cc2)cc1` (stereo unspecified)?
Sm TGR block: 3%; NS1 function inh: -35%; AMA1-RON2 inh: -29%; Pf growth 48h: 1%; Pf growth 96h: -13%

Results for CC(C)[C@H](NC(=O)c1ccccc1)C(=O)OCC(=O)c1ccc2c(c1)NC(=O)CO2 ?
Sm TGR block: 35µM*; NS1 function inh: 11%; AMA1-RON2 inh: 39%; Pf growth 96h: -2%

Results for Cc1c(O)c(CN2CCCCC2)cc2c1oc(=O)c1ccccc12 ?
Sm TGR block: -2%; NS1 function inh: -15%; AMA1-RON2 inh: -14%; Pf growth 48h: 0.33µM*; Pf growth 96h: 0.47µM*

How did O=c1[nH]ccc2c(O)cccc12 do in these assays?
NS1 function inh: 3%; AMA1-RON2 inh: -1%

How did O=C(COC(=O)c1nc(Cl)ccc1Cl)Nc1ccc(Cl)cn1 do in these assays?
Sm TGR block: -17%; AMA1-RON2 inh: 12%; Pf growth 48h: inconclusive; Pf growth 96h: -17%

How did COc1ccc(OCc2nnc(SCC(=O)N3CCCc4ccccc43)n2-c2ccc(C)cc2)cc1 do in these assays?
Sm TGR block: -12%; NS1 function inh: 14%; AMA1-RON2 inh: 15%; Pf growth 48h: 12µM*

How did CC(C)OC(=O)c1cn(-c2ccccc2)nc1-c1ccco1 do in these assays?
Sm TGR block: 5µM*; NS1 function inh: -12%; AMA1-RON2 inh: 2%; Pf growth 48h: 10µM*; Pf growth 96h: -3%

What do the screens show for `Cc1c(CCC(=O)NCCCn2ccnc2)c(=O)oc2c(C)c3oc4c(c3cc12)CCCC4`?
Sm TGR block: -20%; NS1 function inh: 9%; AMA1-RON2 inh: -17%; Pf growth 48h: inconclusive; Pf growth 96h: inconclusive

Results for CCOc1ccccc1NC(=O)Cn1c(=O)nc(-c2ccccc2F)c2cc(Cl)ccc21 ?
Sm TGR block: -12%

Results for CC1(C(=O)Nc2ccccc2)CCN1C(=O)CCc1ccc(Cl)cc1Cl (stereo unspecified) ?
AMA1-RON2 inh: 7%

What do the screens show for `CCN(CC1CCCO1)C(=O)CCc1nnc(Cc2ccc3c(c2)OCO3)o1` (stereo unspecified)?
Sm TGR block: 28µM*; NS1 function inh: 1%; AMA1-RON2 inh: 10%; Pf growth 48h: -9%; Pf growth 96h: inconclusive

How did Cc1ccc(N/N=C2/CCCNC2=O)cc1 do in these assays?
Sm TGR block: 32µM*; NS1 function inh: 2%; AMA1-RON2 inh: -1%; Pf growth 48h: 24%; Pf growth 96h: 89%

Results for O=S(=O)(c1ccc(Br)cc1)c1nc(-c2ccco2)oc1NCCCn1ccnc1 ?
Sm TGR block: 22µM*; AMA1-RON2 inh: -19%; Pf growth 48h: 8.3µM*; Pf growth 96h: inconclusive

Results for CC1(C(=O)Nc2ccc3c(c2)OCO3)CCN1C(=O)Cc1cccc2ccccc12 (stereo unspecified) ?
AMA1-RON2 inh: -29%

What do the screens show for `CN1C2CCC1CC(NC(=O)CSCc1ccc(Cl)cc1Cl)C2` (stereo unspecified)?
Sm TGR block: -7%; NS1 function inh: -3%; AMA1-RON2 inh: 5%; Pf growth 48h: inconclusive; Pf growth 96h: 13µM*

How did Cn1c(=O)c2cc(NC(=O)NCc3ccc(Cl)cc3Cl)ccc2n1Cc1ccc(F)cc1 do in these assays?
AMA1-RON2 inh: 8%

Results for CCCCCn1c(CN2CCN(c3cccc(Cl)c3)CC2)nc2c1c(=O)[nH]c(=O)n2C ?
Sm TGR block: -2%; NS1 function inh: -35%; AMA1-RON2 inh: -8%; Pf growth 48h: 13µM*; Pf growth 96h: inconclusive

How did Cc1ccc2nc(N(CCCN(C)C)C(=O)c3ccc(S(=O)(=O)N4CCCCCC4)cc3)sc2c1 do in these assays?
Sm TGR block: -8%; NS1 function inh: 3%; AMA1-RON2 inh: -10%; Pf growth 48h: 13µM*; Pf growth 96h: inconclusive

What do the screens show for `COc1cc2cc(CN(Cc3cccnc3)C(=O)NCc3ccccc3)c(=O)[nH]c2cc1OC`?
Sm TGR block: -5%; NS1 function inh: -9%; AMA1-RON2 inh: -5%; Pf growth 48h: 9.3µM*; Pf growth 96h: inconclusive

How did Cc1ccc(-c2cc(=O)c3cc(F)ccc3[nH]2)cc1 do in these assays?
Sm TGR block: 1%; NS1 function inh: 11%; AMA1-RON2 inh: -2%; Pf growth 48h: inconclusive; Pf growth 96h: 10µM*

What do the screens show for `O=S(=O)(c1cccc(S(=O)(=O)N2CCN(c3ncccn3)CC2)c1)N1CCOCC1`?
Sm TGR block: -21%; NS1 function inh: -2%; AMA1-RON2 inh: -1%; Pf growth 48h: -24%; Pf growth 96h: 12µM*

What do the screens show for `Cc1ccccc1OCc1nc2ccccc2n1Cc1ccccc1Cl`?
Sm TGR block: 11%

Results for O=C(Nc1ccc(N2CCN(C(=O)c3cccs3)CC2)cc1)c1ccc(Br)o1 ?
Sm TGR block: -11%; AMA1-RON2 inh: -5%; Pf growth 48h: 12µM*; Pf growth 96h: inconclusive

Results for CCOC(=O)C1CCCN(C(=O)CCCn2c(=O)c3cccn3c3cccnc32)C1 (stereo unspecified) ?
Sm TGR block: 3%; NS1 function inh: -4%; AMA1-RON2 inh: 1%; Pf growth 48h: 25%; Pf growth 96h: inconclusive

Results for CC(=C\c1ccco1)/C=C1/SC(=S)N(CC(=O)O)C1=O ?
Sm TGR block: 40µM*; NS1 function inh: 4%; AMA1-RON2 inh: 7%; Pf growth 48h: 30%; Pf growth 96h: -5%

How did CC(=O)Oc1cc(C)c(OC(C)=O)c2ccccc12 do in these assays?
Pf growth 48h: 6.7µM*; Pf growth 96h: 4.8µM*

What do the screens show for `Cc1c(C(=O)c2ccc(F)cc2F)c2ccccn2c1CCc1ccccn1`?
AMA1-RON2 inh: -7%

What do the screens show for `CC(NC(=O)C12CC3CC(CC(C3)C1)C2)C(=O)NN=Cc1ccc([N+](=O)[O-])o1` (stereo unspecified)?
AMA1-RON2 inh: 29%

Results for CC(C)(C)c1ccc(OCC(=O)NCC2(N3CCOCC3)CCCCC2)cc1 ?
Sm TGR block: -1%

What do the screens show for `CCOC(=O)N1CCc2c(sc(NC(C)=O)c2C(N)=O)C1`?
AMA1-RON2 inh: 4%

What do the screens show for `CCOC(=O)c1ccc(Oc2nc(SC)nc(N(C)C)n2)cc1`?
Sm TGR block: 3%; NS1 function inh: -11%; AMA1-RON2 inh: 6%; Pf growth 48h: inconclusive; Pf growth 96h: 95%
